PKA inh: blocks human protein kinase A activity | P17612 | PKA Kemptide phosphorylation, Kinase-Glo ATP luminescence | inhibition, % at 6 µM | actives 0.1% (n = 65,000) | AID 524;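 active means inhibition above the screen-wide mean inhibition plus 3 SD, cut at about 21% in these data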
ROCK2 blocker: inhibitors of human Rho kinase 2; O75116; purified ROCK2, Kinase-Glo ATP depletion luminescence; inhibition, % at 6 µM; actives 0.35% (n = 60,000); AID 604;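 active means inhibition above the screen-wide mean inhibition plus 3 SD, cut at about 18% in these data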;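 further: plate controls were DMSO wells for no effect and Y-27632 control wells after no-enzyme background subtraction for full effect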
Target sequence (O75116 whole entry, looked up): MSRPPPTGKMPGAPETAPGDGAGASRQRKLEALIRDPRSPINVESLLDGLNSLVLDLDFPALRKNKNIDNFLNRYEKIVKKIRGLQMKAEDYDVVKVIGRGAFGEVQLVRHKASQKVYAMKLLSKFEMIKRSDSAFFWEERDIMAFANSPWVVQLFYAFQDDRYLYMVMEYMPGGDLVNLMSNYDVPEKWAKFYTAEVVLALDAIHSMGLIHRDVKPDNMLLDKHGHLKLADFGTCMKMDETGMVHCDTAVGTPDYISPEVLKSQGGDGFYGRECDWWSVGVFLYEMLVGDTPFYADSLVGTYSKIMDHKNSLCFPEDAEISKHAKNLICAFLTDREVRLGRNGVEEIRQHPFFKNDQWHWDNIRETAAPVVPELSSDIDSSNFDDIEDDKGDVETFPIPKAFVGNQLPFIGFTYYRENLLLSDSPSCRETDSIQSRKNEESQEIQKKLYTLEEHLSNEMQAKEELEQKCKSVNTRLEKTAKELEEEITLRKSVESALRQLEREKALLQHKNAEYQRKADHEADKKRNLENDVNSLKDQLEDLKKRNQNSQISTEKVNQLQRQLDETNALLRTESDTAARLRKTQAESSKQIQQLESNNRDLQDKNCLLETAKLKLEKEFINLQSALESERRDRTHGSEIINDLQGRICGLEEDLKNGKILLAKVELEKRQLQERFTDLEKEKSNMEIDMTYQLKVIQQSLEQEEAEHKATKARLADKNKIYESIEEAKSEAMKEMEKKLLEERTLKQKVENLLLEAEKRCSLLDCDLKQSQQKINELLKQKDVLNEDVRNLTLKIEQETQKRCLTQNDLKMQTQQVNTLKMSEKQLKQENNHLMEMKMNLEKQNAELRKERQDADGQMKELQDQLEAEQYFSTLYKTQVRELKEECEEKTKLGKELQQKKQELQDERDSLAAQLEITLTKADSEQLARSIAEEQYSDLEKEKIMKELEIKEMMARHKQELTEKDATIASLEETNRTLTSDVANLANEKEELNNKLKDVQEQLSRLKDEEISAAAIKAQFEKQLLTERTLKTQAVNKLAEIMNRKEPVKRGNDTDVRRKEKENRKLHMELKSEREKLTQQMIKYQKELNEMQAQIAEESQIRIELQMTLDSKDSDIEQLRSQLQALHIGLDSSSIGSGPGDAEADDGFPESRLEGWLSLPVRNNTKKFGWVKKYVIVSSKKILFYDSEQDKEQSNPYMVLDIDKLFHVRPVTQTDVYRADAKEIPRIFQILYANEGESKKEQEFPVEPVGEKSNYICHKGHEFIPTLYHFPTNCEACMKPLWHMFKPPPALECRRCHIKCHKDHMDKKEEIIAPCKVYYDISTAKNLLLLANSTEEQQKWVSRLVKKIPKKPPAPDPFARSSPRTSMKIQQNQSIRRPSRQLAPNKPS
PLK1 inh: inhibitors of human PLK1 kinase; recombinant PLK1 kinase, TR-FRET peptide phosphorylation; actives 0.53% (n = 97,000); P53350; inhibition, % at 10 µM; AID 619;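 active means inhibition of 50% or more in the single-concentration screen; inactive means inhibition below 50%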;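 further: 0% = DMSO max control and 100% = H-89 dihydrochloride min control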
Plk1 PBD FP: Plk1 (human) PBD binding inhibition; P53350; Plk1 PBD phosphopeptide binding, fluorescence polarization; actives 0.13% (n = 97,000); inhibition, %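 (tested at about 20 µM)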; in the data active means inhibition above about 34%, passing the limit was not always enough
Starred values were filed as active, the others as inactive. Sampled rows, rich in hits. Any-hit rate of the full collection: about 0.74%.

Results for COc1cc2c(cc1NC(=O)COC(=O)Cn1cnc3ccccc31)oc1ccccc12 ?
PKA inh: 24*; ROCK2 blocker: 0; PLK1 inh: 8; Plk1 PBD FP: -17

What do the screens show for `COc1ccc(-c2nc(CS(=O)CC(=O)NCc3ccc(Cl)cc3)c(C)o2)cc1` (stereo not drawn)?
PKA inh: 6; ROCK2 blocker: 3; PLK1 inh: 70*; Plk1 PBD FP: -1

How did Cc1ccccc1C1CC(c2ccc(F)cc2)Nc2nc(N)nn21 (stereo not drawn) do in these assays?
PLK1 inh: 70*; Plk1 PBD FP: 15

What do the screens show for `CC1CCN(c2cc(N3CCC(C)CC3)c([N+](=O)[O-])cc2/C=C(\C#N)c2nn(-c3ccccc3)c(N)c2C#N)CC1`?
PLK1 inh: 55*; Plk1 PBD FP: -13

How did NC(=O)c1sc2cc(C(F)(F)F)cnc2c1-c1cccs1 do in these assays?
PLK1 inh: 57*; Plk1 PBD FP: 7

Results for O=C(CSc1nc2cc3ccccc3cc2[nH]1)Nc1ccc(F)cc1 ?
PLK1 inh: -7; Plk1 PBD FP: 5

What do the screens show for `COc1ccc(C2C=C(c3ccc(C)c(C)c3)Nc3ncnn32)c(OC)c1OC` (stereo not drawn)?
PKA inh: 3; ROCK2 blocker: 2; PLK1 inh: 67*; Plk1 PBD FP: -4

How did NC(=O)c1c(-c2cccs2)csc1N do in these assays?
PKA inh: 16; ROCK2 blocker: 21*; PLK1 inh: 29; Plk1 PBD FP: -24

Results for Cc1ccc(SCc2cc(=O)[nH]c(/N=C(\N)Nc3ccc(C)c(C)c3)n2)cc1 ?
PLK1 inh: -2; Plk1 PBD FP: -8

What do the screens show for `CCC(C)n1c(-c2cccs2)nc2nc3ccccc3nc21` (stereo not drawn)?
PKA inh: -4; ROCK2 blocker: -3; PLK1 inh: -8; Plk1 PBD FP: -30

How did Cc1nnc(-n2ncc(C#N)c2N)c2nn(-c3ccccc3F)c(C)c12 do in these assays?
PLK1 inh: -13; Plk1 PBD FP: -16

Results for O=C1C2C3C=CC(C3=C(c3ccccc3)c3ccccc3)C2C(=O)N1Cc1ccccc1 (stereo not drawn) ?
PLK1 inh: -5; Plk1 PBD FP: 37

Results for Cc1onc(-c2ccccc2)c1C(=O)N1CCN(C/C=C/c2ccccc2)CC1 ?
PKA inh: 5; ROCK2 blocker: 22*; PLK1 inh: -12; Plk1 PBD FP: -16

How did CC(=O)n1cc(/C=N/NC(=O)c2sc(C)nc2C)c2ccccc21 do in these assays?
PLK1 inh: 12; Plk1 PBD FP: 13

How did COc1ccccc1NC(=O)CSc1nnc(-c2ccccc2)o1 do in these assays?
PKA inh: 10; ROCK2 blocker: 3; PLK1 inh: 58*; Plk1 PBD FP: -8

Results for Cc1[nH]nc2c1C(c1ccsc1C)C(C#N)=C(N)O2 (stereo not drawn) ?
PLK1 inh: 61*; Plk1 PBD FP: 10

What do the screens show for `COc1ccc(N2CCN(c3ncnc4nc[nH]c34)CC2)cc1`?
PKA inh: 16; ROCK2 blocker: 24*

Results for CC(=O)Nc1ccc(C(=O)OCC(=O)N(Cc2ccccc2)C(C)(C)C)cc1 ?
PLK1 inh: -10; Plk1 PBD FP: 7

How did O=C(NCC1CCCC(CNC(=O)N2CCc3ccccc32)C1)N1CCc2ccccc21 (stereo not drawn) do in these assays?
PLK1 inh: -9; Plk1 PBD FP: -18

What do the screens show for `N#Cc1cccc(NC(=O)CSc2ccccc2)c1`?
PKA inh: 12; ROCK2 blocker: 19*; PLK1 inh: -1; Plk1 PBD FP: 0

Results for Cn1c(CSCc2ccc(Cl)c(Cl)c2)nnc1SCC(=O)Nc1nccs1 ?
PKA inh: 19; ROCK2 blocker: 25*; PLK1 inh: 19; Plk1 PBD FP: 1

How did O=C(CCN1CCN(c2ccc(Cl)cc2)CC1)Nc1nccs1 do in these assays?
PLK1 inh: 62*; Plk1 PBD FP: 1

Results for CCN1CCN(C(=O)C2CCN(Cc3nc(-c4ccc(Cl)cc4)oc3C)CC2)CC1 ?
PKA inh: 6; ROCK2 blocker: 6

Results for COCCn1c(CN2CC(C)CC(C)C2)nc2c1c(=O)n(C)c(=O)n2C (stereo not drawn) ?
PKA inh: -14; ROCK2 blocker: -7; PLK1 inh: 68*; Plk1 PBD FP: 6

What do the screens show for `Nc1nc(Nc2ccccc2Br)nc(C(F)(F)F)n1`?
PKA inh: -9; ROCK2 blocker: 4

What do the screens show for `O=C(Nc1ccc2c(c1)OCO2)C1CCCCN1S(=O)(=O)c1ccccc1` (stereo not drawn)?
PLK1 inh: -9; Plk1 PBD FP: -5

How did CCC(C)Sc1nnc(CSc2nc3nc(C)cc(C)n3n2)o1 (stereo not drawn) do in these assays?
PLK1 inh: -6; Plk1 PBD FP: 16

What do the screens show for `Cn1c(SCC(=O)NCc2ccco2)nnc1-c1c[nH]c2ccccc12`?
PKA inh: 5; ROCK2 blocker: 5; PLK1 inh: 65*; Plk1 PBD FP: -15

How did COc1ccc(N2CCN(c3ncccn3)CC2)cc1 do in these assays?
PLK1 inh: -9; Plk1 PBD FP: -5

How did CC1CC(C)CN(C(=O)CSc2nc(Cc3cccs3)nc3ccccc23)C1 (stereo not drawn) do in these assays?
PLK1 inh: -9; Plk1 PBD FP: 15

Results for CNC(=O)CN1C(=O)c2cccc3cccc1c23 ?
PLK1 inh: -4; Plk1 PBD FP: 2

How did Cc1noc(/C=C/N(C)C)c1S(=O)(=O)N1CCN(c2ccccc2)CC1 do in these assays?
PKA inh: 7; ROCK2 blocker: 4; PLK1 inh: 69*; Plk1 PBD FP: 10

What do the screens show for `Cc1ccc(-c2nc(CS(=O)CC(=O)NCc3ccc(Cl)cc3)c(C)o2)cc1` (stereo not drawn)?
PKA inh: -9; ROCK2 blocker: -3; PLK1 inh: 69*; Plk1 PBD FP: 11

Results for O=C(c1ccc(CS(=O)(=O)c2ccc(Br)cc2)o1)N1CCCC1 ?
PKA inh: -1; ROCK2 blocker: 5; PLK1 inh: 69*; Plk1 PBD FP: -2

How did COc1cc2c(cc1NC(=S)Nc1cccc(C(F)(F)F)c1)oc1ccccc12 do in these assays?
PLK1 inh: 12; Plk1 PBD FP: -14

Results for CCOc1ccc(/C=N/NC(=O)COc2ccccc2-c2ccccc2)cc1 ?
PLK1 inh: -13; Plk1 PBD FP: 43

How did O=C(CSc1ncc(-c2ccc(F)cc2)[nH]1)Nc1cccc(O)c1 do in these assays?
PKA inh: 9; ROCK2 blocker: 25*; PLK1 inh: 30; Plk1 PBD FP: 10

What do the screens show for `Cc1ccc(S(=O)(=O)NCCSc2nnnn2-c2ccc(C(N)=O)cc2)cc1`?
PKA inh: 54*; ROCK2 blocker: 13

What do the screens show for `N#Cc1c(/N=C/c2cccs2)sc2c1CCCCC2`?
PKA inh: 6; ROCK2 blocker: 25*; PLK1 inh: -8; Plk1 PBD FP: 24

Results for CCCSc1nnc(-c2c[nH]c3ccccc23)n1C ?
PKA inh: 2; ROCK2 blocker: -1; PLK1 inh: 64*; Plk1 PBD FP: 4

Results for COCCNC(=O)CS(=O)Cc1nc(-c2ccc(Cl)cc2)oc1C (stereo not drawn) ?
PKA inh: 6; ROCK2 blocker: 4; PLK1 inh: -10; Plk1 PBD FP: -21

Screens from PubChem BioAssay.
